Laboratory results taken from the supplement of paper PMC10849652.
Of roughly 7,900 targets only a part is listed; those with a hit were picked by preference. About 0.6% of all pairs of compound and target were hits. Unmarked numbers belong to inactive results.

Tests used:
Assay in all cases: log2 fold change, soluble protein after heating vs DMSO (PISA); higher = thermal stabilisation; K562 cells, 10 uM, 30 min; active = over 0.2 and 3.5 SD of the protein, either way, in both replicates (recomputed)
erlotinib = compound: C#Cc1cccc(Nc2ncnc3cc(OCCOC)c(OCCOC)cc23)c1 [erlotinib]
Summary of the method: (§1)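 K562 cells at 2×10^6 cells/mL were exposed to 10 μM compound for 30 min, then aliquots were heated for 3 min across 48°C-58°C, pooled, and extracted in PBS containing 0.5% NP-40 at 4°C. The supernatant after 21,000xg for 90 min was taken as soluble protein and measured by TMTpro 16plex LC-MS/MS with channel sums equalised. Thermal stability is reported relative to control samples, with values from duplicates. Fold changes are given on a log2 scale.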

[1] = compound: C/C(=N\NC(=O)C1=CC(=CC=C1)S(=O)(=O)N2CCOCC2)/C3=C(C=CC(=C3)Cl)O
Summary of the method: as §1

[2] = compound: C1=CC(=C(C=C1Cl)C2=NC3=NC=CN=C3C(=N2)NC4=CC=NC=C4)F
Summary of the method: as §1

[3] = compound: C1=CC(=CC=C1C2=NC3=C(N2)C=C(C=C3)C(=O)N)OC4=CC=C(C=C4)Cl
Summary of the method: as §1

[4] = compound: C1=CC2=C(C=CC(=C2)/C=C\3/C(=O)NC(=NCC4=CC=CS4)S3)N=C1
Summary of the method: as §1

[5] = compound: C1=CC2=NC=CN=C2C=C1/C=C/3\C(=O)NC(=O)S3
Summary of the method: as §1

[6] = compound: C1=CC=C(C=C1)C2=NC(=C(N2)C3=CC=NC=C3)C4=CC(=C(C=C4)Cl)O
Summary of the method: as §1

[7] = compound: C1=CC=C2C(=C1)C3=NNC4=CC=CC(=C43)C2=O
Summary of the method: as §1

[8] = compound: C1CCN(C1)C(=O)NC2=CC=CC(=C2)NC3=NC=C(C(=N3)NCCC4=CN=CN4)Br
Summary of the method: as §1

[9] = compound: C1CN(CCC1(CC2=CC=C(C=C2)Cl)N)C3=NC=NC4=C3C=CN4
Summary of the method: as §1

Chain of UniProt Q93009 (Q93009 whole entry, looked up): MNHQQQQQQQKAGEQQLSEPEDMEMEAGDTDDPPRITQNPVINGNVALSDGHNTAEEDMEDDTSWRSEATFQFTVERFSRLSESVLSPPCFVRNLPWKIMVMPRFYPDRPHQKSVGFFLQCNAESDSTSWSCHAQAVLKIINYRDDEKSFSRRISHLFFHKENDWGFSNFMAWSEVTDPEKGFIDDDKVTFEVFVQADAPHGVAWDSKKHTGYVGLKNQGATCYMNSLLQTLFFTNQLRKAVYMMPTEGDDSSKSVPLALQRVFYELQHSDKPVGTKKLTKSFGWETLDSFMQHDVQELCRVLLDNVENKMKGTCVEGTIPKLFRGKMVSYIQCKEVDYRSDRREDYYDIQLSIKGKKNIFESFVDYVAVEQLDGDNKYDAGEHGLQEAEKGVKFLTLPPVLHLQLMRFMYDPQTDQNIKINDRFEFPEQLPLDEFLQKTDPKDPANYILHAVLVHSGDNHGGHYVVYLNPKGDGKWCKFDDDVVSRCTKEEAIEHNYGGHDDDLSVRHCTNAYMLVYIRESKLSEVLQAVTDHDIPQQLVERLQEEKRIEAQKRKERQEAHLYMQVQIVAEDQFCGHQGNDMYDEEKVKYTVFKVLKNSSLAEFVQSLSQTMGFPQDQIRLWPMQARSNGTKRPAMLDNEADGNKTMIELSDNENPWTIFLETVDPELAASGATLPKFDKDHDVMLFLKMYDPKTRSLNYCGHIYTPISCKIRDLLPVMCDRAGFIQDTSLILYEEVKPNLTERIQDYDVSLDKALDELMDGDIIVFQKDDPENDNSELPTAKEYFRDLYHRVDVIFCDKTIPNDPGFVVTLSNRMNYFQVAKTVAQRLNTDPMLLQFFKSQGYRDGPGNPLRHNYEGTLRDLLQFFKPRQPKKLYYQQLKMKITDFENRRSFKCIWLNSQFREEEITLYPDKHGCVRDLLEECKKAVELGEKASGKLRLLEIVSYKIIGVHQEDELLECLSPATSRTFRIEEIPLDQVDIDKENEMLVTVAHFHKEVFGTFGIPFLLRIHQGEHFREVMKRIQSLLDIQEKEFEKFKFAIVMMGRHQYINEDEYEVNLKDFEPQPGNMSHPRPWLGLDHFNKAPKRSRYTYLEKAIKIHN
Chain of UniProt Q86SZ2 (Q86SZ2 whole entry, looked up): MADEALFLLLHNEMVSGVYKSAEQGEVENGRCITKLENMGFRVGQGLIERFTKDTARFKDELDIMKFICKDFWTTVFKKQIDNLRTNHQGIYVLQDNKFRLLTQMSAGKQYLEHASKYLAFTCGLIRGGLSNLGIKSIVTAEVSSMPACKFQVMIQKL
Chain of UniProt Q13263 (Q13263 whole entry, looked up): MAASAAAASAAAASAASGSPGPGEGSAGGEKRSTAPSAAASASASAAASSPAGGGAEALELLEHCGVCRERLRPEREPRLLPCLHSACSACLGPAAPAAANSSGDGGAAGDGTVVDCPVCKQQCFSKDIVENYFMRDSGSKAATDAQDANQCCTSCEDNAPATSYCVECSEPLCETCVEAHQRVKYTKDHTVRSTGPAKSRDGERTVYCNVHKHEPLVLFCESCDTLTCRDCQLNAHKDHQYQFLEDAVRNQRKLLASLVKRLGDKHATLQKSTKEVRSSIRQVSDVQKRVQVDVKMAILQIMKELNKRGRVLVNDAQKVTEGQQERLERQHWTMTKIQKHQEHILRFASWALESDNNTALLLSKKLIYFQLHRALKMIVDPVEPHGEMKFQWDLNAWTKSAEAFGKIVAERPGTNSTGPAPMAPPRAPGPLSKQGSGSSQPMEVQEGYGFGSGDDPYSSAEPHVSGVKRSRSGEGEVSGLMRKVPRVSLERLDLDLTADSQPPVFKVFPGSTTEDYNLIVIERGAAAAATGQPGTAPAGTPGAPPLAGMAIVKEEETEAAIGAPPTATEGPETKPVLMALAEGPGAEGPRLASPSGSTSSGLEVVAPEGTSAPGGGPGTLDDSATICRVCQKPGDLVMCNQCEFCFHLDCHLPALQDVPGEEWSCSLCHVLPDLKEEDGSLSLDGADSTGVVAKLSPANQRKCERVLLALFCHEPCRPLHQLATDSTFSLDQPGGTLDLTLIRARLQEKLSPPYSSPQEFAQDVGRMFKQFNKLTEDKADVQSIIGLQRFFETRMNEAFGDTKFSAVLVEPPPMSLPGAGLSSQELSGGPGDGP
Chain of UniProt Q8NCE0 (Q8NCE0 whole entry, looked up): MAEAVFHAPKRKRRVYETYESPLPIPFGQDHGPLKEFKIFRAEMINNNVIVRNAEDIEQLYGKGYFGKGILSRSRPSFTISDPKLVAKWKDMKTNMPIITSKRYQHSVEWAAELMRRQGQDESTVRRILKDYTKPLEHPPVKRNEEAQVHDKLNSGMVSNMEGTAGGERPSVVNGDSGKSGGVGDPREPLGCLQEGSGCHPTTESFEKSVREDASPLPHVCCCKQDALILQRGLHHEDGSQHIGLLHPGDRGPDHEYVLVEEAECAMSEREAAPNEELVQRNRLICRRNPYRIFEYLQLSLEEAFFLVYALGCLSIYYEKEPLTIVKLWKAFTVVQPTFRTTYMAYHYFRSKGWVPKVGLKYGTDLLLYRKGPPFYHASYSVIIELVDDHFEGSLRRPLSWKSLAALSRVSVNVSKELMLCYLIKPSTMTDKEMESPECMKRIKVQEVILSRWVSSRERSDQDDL
Chain of UniProt Q8N1B4 (Q8N1B4 whole entry, looked up): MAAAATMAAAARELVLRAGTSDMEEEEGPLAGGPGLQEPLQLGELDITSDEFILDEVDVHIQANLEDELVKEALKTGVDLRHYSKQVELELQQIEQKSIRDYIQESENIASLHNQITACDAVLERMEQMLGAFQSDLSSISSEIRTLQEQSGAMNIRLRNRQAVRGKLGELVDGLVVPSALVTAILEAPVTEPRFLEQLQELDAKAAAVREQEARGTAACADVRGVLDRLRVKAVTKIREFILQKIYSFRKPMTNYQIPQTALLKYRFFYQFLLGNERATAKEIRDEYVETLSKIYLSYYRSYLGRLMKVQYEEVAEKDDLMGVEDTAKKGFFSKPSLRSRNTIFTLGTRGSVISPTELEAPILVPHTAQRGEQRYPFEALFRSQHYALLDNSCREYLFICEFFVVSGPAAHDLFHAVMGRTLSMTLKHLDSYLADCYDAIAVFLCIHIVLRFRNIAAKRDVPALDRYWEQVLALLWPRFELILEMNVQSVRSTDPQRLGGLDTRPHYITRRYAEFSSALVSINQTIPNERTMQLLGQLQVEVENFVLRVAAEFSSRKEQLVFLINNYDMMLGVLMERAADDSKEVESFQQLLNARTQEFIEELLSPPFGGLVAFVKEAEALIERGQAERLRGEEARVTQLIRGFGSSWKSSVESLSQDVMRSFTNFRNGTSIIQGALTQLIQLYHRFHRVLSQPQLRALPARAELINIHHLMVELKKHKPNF
Chain of UniProt O43156 (O43156 whole entry, looked up): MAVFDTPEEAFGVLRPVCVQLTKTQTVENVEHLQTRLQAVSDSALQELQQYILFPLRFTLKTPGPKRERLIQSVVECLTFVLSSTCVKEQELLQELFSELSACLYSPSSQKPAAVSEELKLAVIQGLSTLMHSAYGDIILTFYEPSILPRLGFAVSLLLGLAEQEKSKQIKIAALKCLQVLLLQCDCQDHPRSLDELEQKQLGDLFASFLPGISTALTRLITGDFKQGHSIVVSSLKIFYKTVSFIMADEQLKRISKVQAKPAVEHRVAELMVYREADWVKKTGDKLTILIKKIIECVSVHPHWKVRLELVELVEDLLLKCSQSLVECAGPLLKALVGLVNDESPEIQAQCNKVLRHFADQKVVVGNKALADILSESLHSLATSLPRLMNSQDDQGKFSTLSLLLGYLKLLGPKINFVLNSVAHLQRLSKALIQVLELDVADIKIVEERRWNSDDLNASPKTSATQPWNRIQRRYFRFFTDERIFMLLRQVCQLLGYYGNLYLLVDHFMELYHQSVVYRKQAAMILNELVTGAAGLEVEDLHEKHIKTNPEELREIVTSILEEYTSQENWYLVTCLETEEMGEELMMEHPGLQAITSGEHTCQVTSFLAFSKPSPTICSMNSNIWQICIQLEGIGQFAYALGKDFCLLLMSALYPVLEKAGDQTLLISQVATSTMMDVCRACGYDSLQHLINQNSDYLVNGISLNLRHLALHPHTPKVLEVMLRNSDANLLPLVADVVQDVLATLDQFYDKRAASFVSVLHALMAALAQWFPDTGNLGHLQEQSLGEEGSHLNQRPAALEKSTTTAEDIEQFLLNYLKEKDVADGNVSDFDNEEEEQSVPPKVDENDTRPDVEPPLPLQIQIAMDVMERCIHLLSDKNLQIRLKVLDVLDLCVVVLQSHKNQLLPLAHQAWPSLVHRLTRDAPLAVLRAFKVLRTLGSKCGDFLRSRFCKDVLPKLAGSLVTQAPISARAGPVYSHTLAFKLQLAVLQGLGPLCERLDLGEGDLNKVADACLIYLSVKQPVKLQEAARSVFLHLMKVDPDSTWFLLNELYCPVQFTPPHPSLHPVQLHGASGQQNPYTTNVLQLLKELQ
Chain of UniProt Q96FX7 (Q96FX7 whole entry, looked up): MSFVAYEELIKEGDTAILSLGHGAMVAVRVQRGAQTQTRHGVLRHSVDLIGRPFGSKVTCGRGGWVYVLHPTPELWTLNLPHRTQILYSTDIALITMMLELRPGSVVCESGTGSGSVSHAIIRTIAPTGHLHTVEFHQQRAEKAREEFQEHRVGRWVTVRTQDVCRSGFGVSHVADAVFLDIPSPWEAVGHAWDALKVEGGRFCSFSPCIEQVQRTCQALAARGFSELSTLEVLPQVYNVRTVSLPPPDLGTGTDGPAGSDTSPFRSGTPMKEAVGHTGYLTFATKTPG
Chain of UniProt Q7Z7N9 (Q7Z7N9 whole entry, looked up): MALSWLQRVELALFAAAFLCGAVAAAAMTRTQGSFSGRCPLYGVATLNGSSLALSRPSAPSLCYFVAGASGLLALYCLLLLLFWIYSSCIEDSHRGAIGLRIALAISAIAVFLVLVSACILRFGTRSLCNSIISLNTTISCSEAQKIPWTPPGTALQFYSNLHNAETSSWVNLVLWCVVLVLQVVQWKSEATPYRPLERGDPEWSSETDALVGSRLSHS

Row | Target | log2 fold change (erlotinib) | log2 fold change [1] | log2 fold change [2] | log2 fold change [3] | log2 fold change [4] | log2 fold change [5] | log2 fold change [6] | log2 fold change [7] | log2 fold change [8] | log2 fold change [9]
1 | USP7 (UniProt Q93009) | 0.089 | 0.139 | 0.046 | 0 | 0.159 | 0.004 | 0.068 | 0.085 | -0.04 | -0.003
2 | TRAPPC6B (UniProt Q86SZ2) | 0.026 | 0.07 | 0.315 (active) | -0.016 | 0.011 | -0.006 | -0.016 | -0.014 | -0.048 | 0.018
3 | USP14 (UniProt P54578) | -0.027 | 0.03 | 0.084 | -0.014 | -0.04 | 0 | 0.02 | 0.015 | -0.016 | -0.001
4 | UBAP1 isoform 4 (UniProt Q9NZ09) | 0.001 | 0.127 | 0.013 | 0.049 | 0.025 | 0.027 | -0.02 | 0.024 | 0.058 | -0.093
5 | TMEM179B (UniProt Q7Z7N9) | 0.042 | -0.016 | 0.073 | 0.032 | -0.009 | 0.034 | -0.107 | -0.032 | -0.165 | -0.005
6 | UBAP2L isoform 5 (UniProt Q14157) | 0.057 | -0.005 | 0.005 | 0 | 0.013 | 0.015 | -0.029 | -0.03 | -0.007 | 0.026
7 | USO1 isoform 2 (UniProt O60763) | -0.008 | 0.046 | 0.051 | -0.028 | -0.049 | 0.059 | 0.004 | -0.028 | 0.033 | -0.014
8 | TNFAIP8 isoform 4 (UniProt O95379) | 0.019 | 0.071 | 0.087 | -0.028 | 0.039 | 0.017 | -0.015 | -0.07 | 0.003 | 0.023
9 | TMEM63B (UniProt Q5T3F8) | -0.037 | 0.063 | -0.024 | -0.009 | -0.066 | 0.012 | -0.076 | -0.033 | 0.011 | 0.065
10 | VPS51 (UniProt Q9UID3) | -0.003 | 0.123 | -0.02 | -0.01 | -0.002 | 0.035 | -0.014 | -0.016 | -0.029 | -0.02
11 | VRK1 (UniProt Q99986) | 0.087 | -0.055 | 0.119 | -0.016 | 0.038 | -0.024 | -0.039 | 0.078 | -0.044 | -0.045
12 | WDR61 (UniProt Q9GZS3) | 0.021 | 0.066 | 0.051 | 0.027 | 0.057 | -0.016 | 0.01 | 0 | 0.077 | 0.026
13 | TRIM28 (UniProt Q13263) | 0.001 | 0.077 | 0.041 | -0.023 | -0.021 | 0.018 | -0.023 | 0.004 | -0.013 | -0.026
14 | TTI1 (UniProt O43156) | -0.078 | 0.115 | -0.015 | -0.045 | 0.057 | 0.028 | 0.029 | 0.008 | 0.019 | 0.028
15 | WDR41 (UniProt Q9HAD4) | 0.039 | 0.038 | 0.128 | 0.026 | -0.016 | 0.019 | -0.005 | -0.07 | -0.012 | 0.073
16 | XPOT (UniProt O43592) | -0.035 | 0.069 | 0.005 | -0.058 | 0.037 | 0.065 | -0.047 | -0.026 | -0.005 | -0.088
17 | TOE1 (UniProt Q96GM8) | -0.029 | -0.151 | -0.267 | -0.056 | 0.002 | 0.005 | -0.05 | -0.035 | -0.021 | -0.107
18 | TMEM70 (UniProt Q9BUB7) | -0.286 | 0.03 | 0.023 | 0.257 | 0.008 | -0.09 | -0.063 | -0.039 | -0.007 | 0.053
19 | UBLCP1 (UniProt Q8WVY7) | 0.03 | 0.089 | 0.024 | -0.022 | -0.029 | 0.005 | -0.019 | 0.038 | 0.035 | -0.262 (active)
20 | TSC2 (UniProt P49815) | 0.276 | -0.047 | -0.104 | -0.297 | -0.025 | -0.135 | 0.06 | 0.063 | -0.001 | 0.199
21 | TRMT61A (UniProt Q96FX7) | -0.03 | -0.062 | -0.354 (active) | 0.087 | -0.059 | -0.07 | -0.017 | -0.046 | 0.054 | 0.054
22 | VPS52 (UniProt Q8N1B4) | 0.019 | 0.048 | -0.029 | 0.067 | 0.032 | 0.031 | 0.004 | 0.079 | -0.033 | -0.051
23 | UBA52 (UniProt P62987) | -0.113 | -0.266 | -0.659 | 0.093 | -0.311 | -0.024 | -0.029 | -0.082 | 0.165 | -0.04
24 | UCHL5 isoform 3 (UniProt Q9Y5K5) | 0.047 | 0.106 | 0.415 | -0.124 | -0.036 | 0.125 | -0.11 | 0.102 | 0.207 | -0.103
25 | TMEM161A (UniProt Q9NX61) | 0.017 | 0.088 | -0.019 | -0.018 | 0.021 | 0.001 | 0.029 | -0.006 | -0.067 | 0.054
26 | TRIM4 (UniProt Q9C037) | 0.004 | 0.031 | 0.035 | -0.199 | 0.002 | -0.01 | -0.029 | 0.135 | -0.111 | -0.073
27 | TRMT2A (UniProt Q8IZ69) | 0 | 0.069 | -0.124 | 0.07 | -0.016 | -0.009 | -0.026 | -0.09 | 0.031 | -0.011
28 | USP3 (UniProt Q9Y6I4) | 0.099 | 0.114 | 0.121 | 0.004 | -0.062 | 0.014 | 0.057 | -0.052 | 0.007 | 0.095
29 | TSEN2 (UniProt Q8NCE0) | 0.08 | -0.001 | -0.016 | 0.029 | 0.041 | 0.098 | 0.023 | 0.023 | -0.04 | 0.061
30 | WDR43 (UniProt Q15061) | 0.001 | -0.003 | 0.008 | -0.001 | -0.028 | 0.015 | -0.008 | 0.017 | -0.013 | 0.042
